Results as given in PubChem BioAssay (EPA / NIEHS).
Records with an inconclusive call do not appear. Activity calls are given as the source filed them. The calls were made as follows, unless noted: active = hit-call score of the fitted dose curve at least 0.9, where 1 is the maximum; inactive = score below 0.9.

Columns and labels:
[1] = molecular target: Transcriptional activator Myb (Homo sapiens) (UniProt P10242); assay: ATG_Myb_CIS: Attagene CIS-FACTORIAL HepG2 Assay for human Myeloblastosis (Myb) Proto-Oncogene Transcription Factor (AID 2282986); conditions: HepG2 Attagene CIS-FACTORIAL Myb reporter transcription; actives raise or lower the signal
Chain of Transcriptional activator Myb (Homo sapiens) (P10242 whole entry, looked up): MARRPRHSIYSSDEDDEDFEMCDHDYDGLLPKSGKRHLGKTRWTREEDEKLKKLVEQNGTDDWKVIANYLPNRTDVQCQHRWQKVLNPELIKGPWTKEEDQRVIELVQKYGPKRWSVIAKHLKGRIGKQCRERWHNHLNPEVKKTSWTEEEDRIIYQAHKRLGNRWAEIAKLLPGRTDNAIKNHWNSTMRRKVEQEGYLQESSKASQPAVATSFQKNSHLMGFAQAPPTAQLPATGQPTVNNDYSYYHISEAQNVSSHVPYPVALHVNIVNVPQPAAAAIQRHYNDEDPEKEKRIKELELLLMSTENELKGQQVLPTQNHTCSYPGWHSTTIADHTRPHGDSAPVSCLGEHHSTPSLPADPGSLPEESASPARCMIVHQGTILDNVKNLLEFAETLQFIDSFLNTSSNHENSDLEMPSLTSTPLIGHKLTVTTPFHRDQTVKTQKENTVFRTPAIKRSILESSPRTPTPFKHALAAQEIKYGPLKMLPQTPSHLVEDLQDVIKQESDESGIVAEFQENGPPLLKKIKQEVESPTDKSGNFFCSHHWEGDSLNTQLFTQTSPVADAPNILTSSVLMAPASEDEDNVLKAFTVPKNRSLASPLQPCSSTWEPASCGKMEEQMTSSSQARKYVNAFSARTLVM
In short: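 Transiently transfected HepG2 cells carrying a multiplexed cis-promoter reporter set report endogenous Myb activity after 24 h compound exposure. Reporter mRNA is read by RT-PCR with capillary electrophoresis of fluorescent products, fitted bidirectionally against DMSO.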

[2] = molecular target: Nuclear respiratory factor 1 (Homo sapiens) (UniProt Q16656); assay: ATG_NRF1_CIS: Attagene CIS-FACTORIAL HepG2 Assay for human Nuclear Respiratory Factor 1 (NRF1) Orphan Gene (AID 2282987); conditions: HepG2 NRF1 cis-element reporter, Attagene multiplex; actives raise or lower the signal
Chain of Nuclear respiratory factor 1 (Homo sapiens) (Q16656 whole entry, looked up): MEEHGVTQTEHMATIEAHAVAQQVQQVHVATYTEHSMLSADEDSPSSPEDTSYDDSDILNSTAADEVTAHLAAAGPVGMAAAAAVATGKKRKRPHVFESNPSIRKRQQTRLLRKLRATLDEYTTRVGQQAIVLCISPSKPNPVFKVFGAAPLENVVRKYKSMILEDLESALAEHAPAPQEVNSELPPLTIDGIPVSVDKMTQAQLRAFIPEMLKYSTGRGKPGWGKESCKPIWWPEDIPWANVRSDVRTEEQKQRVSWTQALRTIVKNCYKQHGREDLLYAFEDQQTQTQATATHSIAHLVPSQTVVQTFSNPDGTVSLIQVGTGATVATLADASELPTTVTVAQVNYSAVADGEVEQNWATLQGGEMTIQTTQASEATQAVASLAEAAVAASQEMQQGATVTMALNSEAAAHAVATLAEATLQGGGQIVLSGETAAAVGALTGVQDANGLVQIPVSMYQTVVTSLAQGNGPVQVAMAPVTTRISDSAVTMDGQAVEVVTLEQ
In short: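 HepG2 cells transiently transfected with multiple cis-regulated reporter units, exposed 24 h. Reporter mRNAs measured by RT-PCR, fluorescent labelling, HpaI digestion and capillary electrophoresis; bidirectional fitting against DMSO.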

[3] = ATG_NFI_CIS: Attagene CIS-FACTORIAL HepG2 Assay for human Nuclear Factor I (NFI) (AID 2282989); conditions: HepG2 cis-regulatory reporter, NFI response element transcription; actives raise or lower the signal
In short: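 Endogenous TF activity in HepG2 cells transiently transfected with cis-element-driven multiplexed reporter units, read 24 h after dosing. Reporter mRNA quantified by RT-PCR, 6-FAM labelling, HpaI digestion and capillary electrophoresis; bidirectional fit versus DMSO.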

[4] = molecular target: Myc proto-oncogene protein (Homo sapiens) (UniProt P01106); assay: ATG_Myc_CIS: Attagene CIS-FACTORIAL HepG2 Assay for human Myelocytomatosis (Myc) Proto-Oncogene Transcription Factor (AID 2282990); conditions: HepG2, Attagene cis-reporter transcription factor activity; actives raise or lower the signal
Chain of Myc proto-oncogene protein (Homo sapiens) (P01106 whole entry, looked up, the tested form may be a part): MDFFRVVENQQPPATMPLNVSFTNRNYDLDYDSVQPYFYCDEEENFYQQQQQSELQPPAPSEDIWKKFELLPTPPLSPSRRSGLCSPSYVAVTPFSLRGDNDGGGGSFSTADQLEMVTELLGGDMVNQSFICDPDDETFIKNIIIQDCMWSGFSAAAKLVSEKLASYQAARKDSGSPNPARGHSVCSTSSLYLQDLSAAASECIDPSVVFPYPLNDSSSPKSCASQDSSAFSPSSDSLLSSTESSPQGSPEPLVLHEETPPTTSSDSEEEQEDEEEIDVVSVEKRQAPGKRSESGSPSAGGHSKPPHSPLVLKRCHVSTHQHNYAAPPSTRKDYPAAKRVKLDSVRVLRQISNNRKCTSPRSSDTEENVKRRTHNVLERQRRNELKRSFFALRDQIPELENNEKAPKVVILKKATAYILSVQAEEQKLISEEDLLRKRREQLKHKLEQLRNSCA
In short: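 Fluorescence intensity of reporter-specific cDNA fragments, separated by capillary electrophoresis, gives the signal. Transfected HepG2 cells carrying cis-promoter reporter constructs are incubated with compound for 24 h; DMSO serves as baseline.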

[5] = ATG_NF_kB_CIS: Attagene CIS-FACTORIAL HepG2 Assay for human Nuclear Factor Kappa B (NF-kB) (AID 2282991); conditions: HepG2 Attagene cis-factorial NF-kB reporter mRNA; actives raise or lower the signal
In short: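 HepG2 cells transfected with cis-promoter-driven reporter units, so endogenous transcription factor activity is measured. Reporter mRNA quantified 24 h after dosing by RT-PCR and capillary electrophoresis, with bidirectional fitting against DMSO.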

[6] = ATG_NRF2_ARE_CIS: Attagene CIS-FACTORIAL HepG2 Assay for human Nuclear Factor Erythroid 2 Related Factor 2 (NFR2) response to Antioxidant Response Elements (ARE) (AID 2282992); conditions: HepG2 Attagene ARE/NRF2 reporter, transcription factor activity; actives raise or lower the signal;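 as to AC50: reporter mRNA level measured by RT-PCR and capillary electrophoresis fluorescence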
In short: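 Cis-factorial assay: transfected HepG2 reporter library, 24 h dosing, mRNA readout via RT-PCR/CE; DMSO-referenced bidirectional analysis.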

[7] = ATG_Oct_MLP_CIS: Attagene CIS-FACTORIAL HepG2 Assay for human Octamer-Binding Transcription Factor (Oct) (AID 2282993); conditions: HepG2 Attagene cis-factorial Oct reporter, mRNA; actives raise or lower the signal
In short: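 HepG2 cells transiently transfected with cis-element-driven reporter transcription units (endogenous TF activity); 24 h compound exposure. Reporter mRNA quantified by RT-PCR, 6-FAM labelling, HpaI digestion and capillary electrophoresis; bidirectional fit versus DMSO baseline.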

[8] = molecular target: Cellular tumor antigen p53 (Homo sapiens) (UniProt P04637); assay: ATG_p53_CIS: Attagene CIS-FACTORIAL HepG2 Assay for human p53 Transcription Factor (AID 2282994); conditions: HepG2 p53 cis-element reporter, Attagene mRNA; actives raise or lower the signal
Chain of Cellular tumor antigen p53 (Homo sapiens) (P04637 whole entry, looked up): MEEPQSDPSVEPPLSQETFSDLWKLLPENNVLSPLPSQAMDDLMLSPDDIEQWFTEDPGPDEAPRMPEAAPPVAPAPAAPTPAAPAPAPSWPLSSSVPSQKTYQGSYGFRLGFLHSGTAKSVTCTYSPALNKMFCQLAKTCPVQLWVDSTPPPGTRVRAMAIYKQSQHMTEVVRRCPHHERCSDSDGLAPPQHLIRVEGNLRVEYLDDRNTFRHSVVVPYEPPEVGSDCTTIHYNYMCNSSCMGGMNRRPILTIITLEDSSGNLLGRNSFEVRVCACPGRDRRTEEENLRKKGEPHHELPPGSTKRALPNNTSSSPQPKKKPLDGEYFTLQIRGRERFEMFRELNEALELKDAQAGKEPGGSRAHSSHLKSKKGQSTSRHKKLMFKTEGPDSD
In short: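 Using HepG2 hepatoma cells carrying cis-acting multiplexed reporters, mRNA induction is detected after a 24 h exposure. Gain- and loss-of-signal responses are fitted relative to DMSO-treated cells.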

[9] = BSK_3C_TissueFactor: BioMAP Diversity Plus: 3C Assay for Tissue Factor Biomarker Activity (AID 2282997); conditions: BioMAP 3C HUVEC, tissue factor biomarker readout; actives raise or lower the signal
In short: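 ELISA read-out of Tissue Factor levels on human umbilical vein endothelium collected 24 h after chemical dosing. Gain or loss of signal was fitted relative to DMSO.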

[10] = BSK_3C_uPAR: BioMAP Diversity Plus: 3C Assay for Urokinase-type plasminogen activator receptor (uPAR) Biomarker Activity (AID 2282998); conditions: BioMAP 3C HUVEC, uPAR biomarker ELISA; actives raise or lower the signal
In short: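 Primary human umbilical vein endothelial cells, 3C system; surface uPAR measured by ELISA 24 h after dosing. Cytotoxicity via SRB total protein in parallel cultures; bidirectional fit against DMSO.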

[11] = BSK_3C_VCAM1: BioMAP Diversity Plus: 3C Assay for Vascular cell adhesion molecule 1 (VCAM1) Biomarker Activity (AID 2282999); conditions: BioMAP 3C HUVEC, VCAM1 ELISA, cytokine-stimulated; actives raise or lower the signal
In short: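 Human umbilical vein endothelial cells (3C system), biomarker read by ELISA 24 h after dosing; bidirectional fit against DMSO baseline. Cytotoxicity tracked by SRB total-protein staining in parallel cultures at biomarker time.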

[12] = molecular target: human Peroxisome Proliferator-activated Receptor delta (PPARd), PPARD (gene 5467) (UniProt Q03181); assay: ATG_PPARd_TRANS: Attagene TRANS-FACTORIAL HepG2 Assay for human Peroxisome Proliferator-activated Receptor delta (PPARd) (AID 2283002; active = hit-call score of the fitted dose curve at least 0.9, where 1 is the maximum)
Chain of human Peroxisome Proliferator-activated Receptor delta (PPARd), PPARD (gene 5467) (Q03181 whole entry, looked up, the tested form may be a part): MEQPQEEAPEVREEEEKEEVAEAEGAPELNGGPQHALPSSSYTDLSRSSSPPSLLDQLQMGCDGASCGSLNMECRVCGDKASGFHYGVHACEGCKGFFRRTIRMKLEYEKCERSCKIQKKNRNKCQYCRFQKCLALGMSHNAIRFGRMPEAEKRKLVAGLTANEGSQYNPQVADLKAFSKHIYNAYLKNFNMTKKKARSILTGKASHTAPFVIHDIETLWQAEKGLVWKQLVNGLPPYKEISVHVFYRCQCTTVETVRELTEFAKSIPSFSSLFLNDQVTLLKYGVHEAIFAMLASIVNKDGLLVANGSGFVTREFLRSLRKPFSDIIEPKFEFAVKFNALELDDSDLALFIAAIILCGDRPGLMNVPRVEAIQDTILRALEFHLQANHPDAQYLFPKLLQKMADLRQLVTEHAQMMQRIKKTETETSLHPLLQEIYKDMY
In short: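 Fluorescence from capillary electrophoresis of labelled RT-PCR reporter fragments gives the signal; DMSO sets baseline. Cells: HepG2 transiently carrying GAL4-UAS reporter units plus chimeric nuclear receptor-Gal4 proteins, exposed to chemicals for 24 h.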

[13] = ATG_M_32_TRANS: Attagene TRANS-FACTORIAL HepG2 Assay for M32 Transcription Factor (Internal Marker) (AID 2282984; active = hit-call score of the fitted dose curve at least 0.9, where 1 is the maximum;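 also: transcript level of a background control reporter unit measured by RT-PCR and capillary electrophoresis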); conditions: HepG2 Attagene TRANS M32 internal marker reporter
In short: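 HepG2 cells transiently transfected with GAL4-UAS reporter units, dosed for 24 hours. Reporter mRNA quantified by RT-PCR, 6-FAM labelling, HpaI digestion and capillary electrophoresis; internal-marker signal fitted upward relative to DMSO.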

[14] = molecular target: Nuclear receptor subfamily 4 group A member 2 (Homo sapiens) (UniProt P43354); assay: ATG_NURR1_TRANS: Attagene TRANS-FACTORIAL HepG2 Assay for human Nuclear Receptor Related Protein 1 (NURR1) (AID 2282985; active = hit-call score of the fitted dose curve at least 0.9, where 1 is the maximum); conditions: HepG2 Attagene TRANS reporter, mRNA readout
Chain of Nuclear receptor subfamily 4 group A member 2 (Homo sapiens) (P43354 whole entry, looked up, the tested form may be a part): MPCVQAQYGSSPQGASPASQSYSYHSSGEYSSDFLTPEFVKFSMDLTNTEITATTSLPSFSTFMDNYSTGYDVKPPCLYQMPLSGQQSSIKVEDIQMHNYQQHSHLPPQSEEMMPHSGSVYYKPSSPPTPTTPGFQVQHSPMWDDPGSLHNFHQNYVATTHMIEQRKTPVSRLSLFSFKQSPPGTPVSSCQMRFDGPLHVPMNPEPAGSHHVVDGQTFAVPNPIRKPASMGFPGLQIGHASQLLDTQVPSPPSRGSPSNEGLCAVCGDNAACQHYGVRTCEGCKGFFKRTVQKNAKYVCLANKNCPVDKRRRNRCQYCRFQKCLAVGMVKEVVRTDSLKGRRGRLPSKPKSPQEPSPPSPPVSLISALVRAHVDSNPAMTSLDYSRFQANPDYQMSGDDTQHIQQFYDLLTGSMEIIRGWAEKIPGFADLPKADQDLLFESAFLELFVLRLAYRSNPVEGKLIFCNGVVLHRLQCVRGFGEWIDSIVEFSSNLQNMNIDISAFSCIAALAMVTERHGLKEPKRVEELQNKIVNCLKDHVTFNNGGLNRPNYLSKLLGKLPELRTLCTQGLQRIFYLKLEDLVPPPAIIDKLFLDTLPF
In short: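 HepG2 cells transiently transfected with NURR1-Gal4 chimera and GAL4-UAS reporter units; after 24 hr compound exposure, reporter mRNA quantified by RT-PCR and capillary electrophoresis; gain of signal fitted against DMSO.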

[15] = BSK_4H_Eotaxin3: BioMAP Diversity Plus: 4H Assay for Eotaxin 3 Biomarker Activity (AID 2283000); conditions: primary human endothelial cells (HUVEC); actives raise or lower the signal
In short: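 Chemicals were added to human umbilical vein endothelium cultures, and Eotaxin-3 was quantified by ELISA at 24 h. Values were derived by bidirectional fitting with DMSO serving as negative control and activity baseline.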

[16] = molecular target: human Peroxisome Proliferator-activated Receptor alpha (PPARa), PPARA (gene 5465) (UniProt Q07869); assay: ATG_PPARa_TRANS: Attagene TRANS-FACTORIAL HepG2 Assay for human Peroxisome Proliferator-activated Receptor alpha (PPARa) (AID 2283001; active = hit-call score of the fitted dose curve at least 0.9, where 1 is the maximum;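 as to AC50: potency for gain of reporter signal over DMSO so agonist or activator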)
Chain of human Peroxisome Proliferator-activated Receptor alpha (PPARa), PPARA (gene 5465) (Q07869 whole entry, looked up, the tested form may be a part): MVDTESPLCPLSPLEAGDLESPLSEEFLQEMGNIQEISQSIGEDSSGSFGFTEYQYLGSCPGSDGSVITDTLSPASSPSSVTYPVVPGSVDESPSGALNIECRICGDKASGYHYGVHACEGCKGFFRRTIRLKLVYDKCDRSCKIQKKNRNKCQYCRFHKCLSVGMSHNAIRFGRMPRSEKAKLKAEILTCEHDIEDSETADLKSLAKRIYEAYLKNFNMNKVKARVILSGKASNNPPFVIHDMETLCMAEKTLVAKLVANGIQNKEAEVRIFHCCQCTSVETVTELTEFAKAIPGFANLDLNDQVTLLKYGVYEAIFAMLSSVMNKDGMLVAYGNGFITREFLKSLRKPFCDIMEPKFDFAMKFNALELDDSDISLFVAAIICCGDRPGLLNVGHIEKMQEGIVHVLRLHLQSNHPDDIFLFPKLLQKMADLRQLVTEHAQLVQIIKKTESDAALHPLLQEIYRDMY
In short: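 HepG2 cells transiently transfected with multiplexed GAL4-UAS reporters driven by exogenous chimeric NR-Gal4 proteins; reporter mRNA measured after 24 h dosing. Read-out by RT-PCR, 6-FAM labelling, HpaI digestion and capillary electrophoresis; gain of signal versus DMSO.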

[17] = ATG_M_06_TRANS: Attagene TRANS-FACTORIAL HepG2 Assay for M06 Transcription Factor (Internal Marker) (AID 2282983; active = hit-call score of the fitted dose curve at least 0.9, where 1 is the maximum;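 also: reporter transcript level by RT-PCR then capillary electrophoresis fluorescence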); conditions: HepG2 Attagene TRANS M06 internal marker reporter
In short: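 Transfect HepG2 with MRTUs → dose compounds 24 h → isolate RNA, oligo(dT) RT → PCR with reporter primers → 6-FAM primer extension → HpaI digest → CE fragment analysis. Positive direction vs DMSO.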

Measured: AC50

CCn1nc(Cc2ccccc2)cc1C1CCN(C[C@H]2C[C@H](N(C)[C@@H](C(=O)O)C(C)C)C[C@@H]2c2cccc(F)c2)CC1
active: [5] 38.2 µM | [6] 51.5 µM | [8] 100 µM
not listed: [13] | [14] | [15] | [16] | [17]
inactive: all other assays above

Clc1nc(Cl)c(Cl)c(Cl)c1Cl
active: [6] 11.2 µM | [11] 16.5 µM
not listed: [16] | [17]
inactive: all other assays above

Cc1ccc(N)cc1O
active: [6] 22.3 µM
not listed: [1] | [5] | [13] | [14] | [15] | [17]
inactive: all other assays above

COC(=O)CC(=O)OC
not listed: [4] | [5] | [12] | [13] | [15] | [16]
inactive: all other assays above

CCOC(=O)COc1ccc2c(c1)CC(NCC(O)c1cccc(Cl)c1)CC2 (stereo unspecified)
active: [8] 49.8 µM | [9] 33 µM | [10] 28.5 µM | [11] 27.5 µM | [15] 34.3 µM | [16] 33 µM
not listed: [4] | [17]
inactive: all other assays above

NC(=O)NO
not listed: [13] | [14] | [15] | [16] | [17]
inactive: all other assays above

Cc1ccc(C)c(O)c1
not listed: [5] | [14] | [15] | [16] | [17]
inactive: all other assays above

CC(C)CC(C)(O)C#CC(C)(O)CC(C)C (stereo unspecified)
not listed: [4] | [12] | [13] | [14] | [16] | [17]
inactive: all other assays above

O=C(O)CC(O)C(=O)O (stereo unspecified)
not listed: [1] | [5] | [12] | [13] | [14] | [15]
inactive: all other assays above

O=C(O)c1cccc(Oc2ccccc2)c1
not listed: [4] | [12] | [13] | [14] | [17]
inactive: all other assays above

O=C(O)CCN(C1(C(=O)NO)CCCC1)S(=O)(=O)c1ccc(Oc2ccc(F)cc2)cc1
not listed: [12] | [13] | [14] | [15] | [17]
inactive: all other assays above

CCNc1ccccc1
not listed: [4] | [13] | [15] | [17]
inactive: all other assays above

Cc1ccc(O)cc1
inactive: [2] | [3] | [5] | [6] | [7] | [8] | [9] | [10] | [11]
